# Reference: PubChem BioAssay (Tox21)
# Where “and” joins values, the source holds several entries; their conditions need not be identical. Identical values can stand only once. Results filed as inconclusive are left out. More than one record can exist for a structure, and the calls need not agree. Calls of active or inactive are those of the source. Unless noted, the call rests on the fitted dose curve; in most records, active means well fitted curve in the direction sought with a large enough effect in the repeat runs; inconclusive means weak or mixed curves; inactive means no such curve, though single readings can be large; an effect the other way counts as inactive or inconclusive.
# Experiment: qHTS assay for small molecule disruptors of the mitochondrial membrane potential - cell viability (AID 720634; calls by dose curve;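 further: human HepG2 liver cancer cells; nearly all actives have a fitted effect of over 20% in size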)
# Conditions: HepG2 viability, ATP luminescence (CellTiter-Glo), 1 h; series mostly up to 83.2 µM; activity change, negative = cytotoxicity: at the top concentration
# In short: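 HepG2 cells, 2,000 per well, attached overnight, then treated 1 hr at 37 C, 5% CO2. Viability read as ATP by CellTiter-Glo luminescence after 30 min at room temperature. Read in the same wells as the m-MPI membrane-potential dye assay.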
# On the % scale 0 is the no-effect control and ±100 the full control effect.
SMILES,"activity change, negative = cytotoxicity",Potency
COc1nn(C(=O)NS(=O)(=O)c2ccccc2OC(F)(F)F)c(=O)n1C,7.24% (inactive),–
O=C1NCN(c2ccccc2)C12CCN(CCCOc1ccc(F)cc1)CC2,40.3% (inactive),–
CCC(Cl)CCl (stereo not drawn),7.9% [at 95.3 µM] (inactive),–
CCCC(=O)Cl,-9.55% (inactive),–
O=C(C(Cl)(Cl)Cl)C(Cl)(Cl)Cl,6.58% [at 95.3 µM] (inactive),–
CN(N=O)c1ccc([N+](=O)[O-])cc1,-6.69% (inactive),–
CC(=O)NC1CCSC1=O (stereo not drawn),–,inactive
ClP(Cl)(Cl)(Cl)Cl,21.3% [at 95.3 µM] (inactive),–
O=Cc1ccc2c(c1)OCO2,9.03% (inactive),–
O=S(=O)(O)C(F)(F)C(F)(F)C(F)(F)C(F)(F)F,18.2% [at 95.3 µM] (inactive),–
CCn1cc[n+](C)c1,–,inactive
Oc1ccc(Cl)c(Cl)c1Cl,-18.2% [at 95.3 µM] (inactive),–
CNP(=O)(OC)Oc1ccc(C(C)(C)C)cc1Cl (stereo not drawn),-10.9% (inactive),–
O=C(CBr)c1ccccc1,27% [at 95.3 µM] (inactive),–
C=COC(C)=O,-2.32% [at 95.3 µM] (inactive),–
CC1C(=O)C[C@]2(C(C)C)C[C@H]12 (stereo partly drawn),6.23% (inactive),–
COc1nn(CSP(=S)(OC)OC)c(=O)s1,-13.9% (inactive),–
CCOP(O)OCC,8.55% (inactive),–
CCCCCCCCCCOC(=O)c1ccccc1C(=O)OCCCCCCCCCC,8.93% (inactive),–
CCOC(=O)COc1cc(-c2nn(C)c(OC(F)F)c2Cl)c(F)cc1Cl,-13.6% (inactive),–
O=C(Nc1ccccc1)Nc1cnns1,-4.92% (inactive),–
CC(=O)[C@H]1CC[C@H]2[C@@H]3CC[C@H]4C[C@](C)(O)CC[C@]4(C)[C@H]3CC[C@]12C,1.96% (inactive),–
CCOP(=S)(OCC)SCSCC,-13.9% (inactive),–
O=C(CCl)c1ccc(Cl)cc1Cl,–,inactive
NCC(CC(=O)O)c1ccc(Cl)cc1 (stereo not drawn),4.83% (inactive),–
CN1[C@@H]2CC[C@H]1CC(OC(=O)c1cc(Cl)cc(Cl)c1)C2 (stereo partly drawn),-3.52% (inactive),–
Clc1cc(Cl)c(Cl)c(Cl)c1,5.86% (inactive),–
ClCCCCBr,7.89% [at 95.3 µM] (inactive),–

# Experiment: qHTS assay for small molecule disruptors of the mitochondrial membrane potential (AID 720635); further: potency means the concentration at half of the fitted maximal effect
# Conditions: HepG2 mitochondrial membrane potential, Mito-MPS dye ratio; series mostly up to 83.2 µM; ratio activity, negative = MMP loss: at the top concentration
# In short: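 HepG2 cells (2,000/well) attached overnight at 37C, then took compound for 1 hr at 37C, 5% CO2. Mito-MPS dye was added for 30 min; fluorescence was read at 490/535 nm (monomers) and 540/590 nm (aggregates).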
SMILES,"ratio activity, negative = MMP loss",Potency
COc1nn(C(=O)NS(=O)(=O)c2ccccc2OC(F)(F)F)c(=O)n1C,-6.96% (inactive),–
COC(C)(C)CCC[C@H](C)C/C=C/C(C)=C/C(=O)OC(C)C,–,30.6 µM (active)
O=C1NCN(c2ccccc2)C12CCN(CCCOc1ccc(F)cc1)CC2,–,3.35 µM (active)
CCCC(=O)Cl,-20.3% (inactive),–
O=C(C(Cl)(Cl)Cl)C(Cl)(Cl)Cl,14.4% [at 95.3 µM] (inactive),–
CN(N=O)c1ccc([N+](=O)[O-])cc1,-16.7% (inactive),–
CC(=O)NC1CCSC1=O (stereo not drawn),–,inactive
O=Cc1ccc2c(c1)OCO2,-13.7% (inactive),–
CCn1cc[n+](C)c1,–,inactive
Oc1ccc(Cl)c(Cl)c1Cl,–,4.49 µM (active)
CNP(=O)(OC)Oc1ccc(C(C)(C)C)cc1Cl (stereo not drawn),-9.89% (inactive),–
O=C(CBr)c1ccccc1,-6.33% [at 95.3 µM] (inactive),–
CC1C(=O)C[C@]2(C(C)C)C[C@H]12 (stereo partly drawn),19% (inactive),–
CCCCCCCCCCOC(=O)c1ccccc1C(=O)OCCCCCCCCCC,18.3% (inactive),–
O=C(Nc1ccccc1)Nc1cnns1,–,3.06 µM (active)
CC(=O)[C@H]1CC[C@H]2[C@@H]3CC[C@H]4C[C@](C)(O)CC[C@]4(C)[C@H]3CC[C@]12C,-9.22% (inactive),–
O=C(CCl)c1ccc(Cl)cc1Cl,–,inactive and 17.1 µM (active)
O=C(OC1CCCCC1)c1ccccc1C(=O)OC1CCCCC1,–,28.8 µM (active)
NCC(CC(=O)O)c1ccc(Cl)cc1 (stereo not drawn),12.5% (inactive),–
Clc1cc(Cl)c(Cl)c(Cl)c1,14.6% (inactive),–

# Experiment: qHTS assay to test for compound auto fluorescence at 590 nm (red) in HepG2 cells (AID 720674)
# Conditions: HepG2 autofluorescence, red 540/590 nm, 1 h; series mostly up to 91.3 µM; fluorescence, relative to Rose Bengal: at the top concentration
# In short: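 Intrinsic compound fluorescence in the red window (Ex/Em 540/590 nm) is measured in attached HepG2 cells exposed for 1 hr, DMSO vehicle as baseline, benchmarked to Rose Bengal sodium.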
SMILES,"fluorescence, relative to Rose Bengal",outcome
COc1nn(C(=O)NS(=O)(=O)c2ccccc2OC(F)(F)F)c(=O)n1C,-0.0103% (inactive),–
COC(C)(C)CCC[C@H](C)C/C=C/C(C)=C/C(=O)OC(C)C,0.0944% (inactive),–
O=C1NCN(c2ccccc2)C12CCN(CCCOc1ccc(F)cc1)CC2,-0.0474% [at 46 µM] (inactive),–
CCC(Cl)CCl (stereo not drawn),-0.108% (inactive),–
CCCC(=O)Cl,0.311% (inactive),–
O=[Se]=O,-0.086% [at 46 µM] (inactive),–
O=C(C(Cl)(Cl)Cl)C(Cl)(Cl)Cl,0.173% [at 95.7 µM] (inactive),–
CN(N=O)c1ccc([N+](=O)[O-])cc1,0.148% (inactive),–
CC(=O)NC1CCSC1=O (stereo not drawn),–,inactive
ClP(Cl)(Cl)(Cl)Cl,0.208% (inactive),–
O=S(=O)(O)C(F)(F)C(F)(F)C(F)(F)C(F)(F)F,0.298% (inactive),–
CCn1cc[n+](C)c1,–,inactive
O=[N+]([O-])c1ccc(F)c([N+](=O)[O-])c1,–,inactive
CNP(=O)(OC)Oc1ccc(C(C)(C)C)cc1Cl (stereo not drawn),-0.253% (inactive),–
O=C(CBr)c1ccccc1,-0.328% (inactive),–
C=COC(C)=O,0.242% [at 95.7 µM] (inactive),–
COc1nn(CSP(=S)(OC)OC)c(=O)s1,-0.543% (inactive),–
CCc1ccc(C(=O)NN(C(=O)c2cc(C)cc(C)c2)C(C)(C)C)cc1,-0.334% (inactive),–
CCCCCCCCCCOC(=O)c1ccccc1C(=O)OCCCCCCCCCC,0.0261% (inactive),–
CCCC(Cn1cncn1)c1ccc(Cl)cc1Cl (stereo not drawn),-0.137% (inactive),–
CCOC(=O)COc1cc(-c2nn(C)c(OC(F)F)c2Cl)c(F)cc1Cl,-0.0156% (inactive),–
O=C(Nc1ccccc1)Nc1cnns1,-0.407% (inactive),–
CC(=O)[C@H]1CC[C@H]2[C@@H]3CC[C@H]4C[C@](C)(O)CC[C@]4(C)[C@H]3CC[C@]12C,-0.0502% [at 46 µM] (inactive),–
CCOP(=S)(OCC)SCSCC,-0.0138% (inactive),–
O=C(CCl)c1ccc(Cl)cc1Cl,–,inactive
O=C(OC1CCCCC1)c1ccccc1C(=O)OC1CCCCC1,-0.0571% [at 95.7 µM] (inactive),–
NCC(CC(=O)O)c1ccc(Cl)cc1 (stereo not drawn),0.908% [at 46 µM] (inactive),–
CN1[C@@H]2CC[C@H]1CC(OC(=O)c1cc(Cl)cc(Cl)c1)C2 (stereo partly drawn),-0.57% [at 46 µM] (inactive),–
Clc1cc(Cl)c(Cl)c(Cl)c1,-0.186% (inactive),–
ClCCCCBr,0.209% (inactive),–
